ALR inh: human ALR oxidase inhibition via reduced H2O2. P55789. purified ALR, DTT oxidation, H2O2 HRP-luminol luminescence. inhibition, % (no concentration beside the values). 290,000 tested, 3.8% active. AID 485317;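 active = mean replicate inhibition above about 79%, with every replicate also reaching it, limit read from the data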
Target sequence (P55789 whole entry, looked up): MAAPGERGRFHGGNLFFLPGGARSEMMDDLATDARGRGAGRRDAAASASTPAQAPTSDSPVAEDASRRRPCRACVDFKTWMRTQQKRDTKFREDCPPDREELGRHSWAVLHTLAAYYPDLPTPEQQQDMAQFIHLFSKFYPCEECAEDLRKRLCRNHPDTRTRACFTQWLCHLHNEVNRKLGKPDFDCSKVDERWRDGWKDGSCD
Efflux pump mplx: inhibitors of Candida antifungal efflux pumps expressed in yeast; inhibition, % at 10 µM; S. cerevisiae Candida pump triplex, Nile Red efflux; 330,000 tested, 0.44% active; AID 485275;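 active = plate passing quality check with inhibition over a set limit, or well fluorescence over plate mean plus 4 SD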;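 note: Nile Red retained in pooled yeast measured as flow cytometry median fluorescence; higher means more Nile Red kept so more efflux inhibition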
Mot1-301 SUMO: blocks SUMOylation pathway, rescuing yeast Mot1-301 growth; S. cerevisiae Mot1-301 growth rescue, ATP luminescence, 38.5C; percent above DMSO median, 100 means doubled; growth rescue, % at 18.8 µM; 320,000 tested, 1% active; AID 2716;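 active = every valid replicate shows activation above 250% relative to neutral control wells; inactive = the rest, any valid replicate at or below 250%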
Bfl-1 A1 inh: inhibitors of the anti-apoptotic protein A1, read as caspase activation; 330,000 tested, 0.066% active; caspase activation, % (concentration not given with the values); MEF A1-2A-BIM cells, Caspase-Glo 3/7 luminescence, 3 h; percent of clofoctol response, vehicle zero; AID 2462;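 active = over half of replicate activation scores above 10%, or exactly half above 10 with the replicate mean above 10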
AHR activator: activates the human aryl hydrocarbon receptor | P35869 | AHR-responsive luciferase reporter cells, luminescence | activation, % at 5 µM | 320,000 tested, 2.5% active | AID 2796; in the data active = activation above about 47%
VLA-4 inh: inhibition in a human VLA-4 binding assay | inhibition, % (about 7 µM as worked out from the volumes in the protocol) | 330,000 tested, 0.2% active | P13612 | AID 2557 | VLA-4 expressing cells, ligand binding flow cytometry; in the data active = inhibition above about 50%
AHR act cf: confirmation of human aryl hydrocarbon receptor activators; activation, % at 9 µM; AID 2845; human cells, AHR-responsive luciferase reporter, luminescence; shares compounds with AHR activator; 2,300 tested, 87% active; in the data active = activation above about 49%;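 note: HepG2 hepatoma cells carrying a DRE-driven firefly luciferase reporter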
PXR counter: activates human PXR in AHR activator counter-screen. shares compounds with AHR activator. activation, % at 11.6 µM. cell-based PXR reporter, luciferase luminescence. 2,300 tested, 88% active; in the data active = activation above about 11%;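 note: human hepatoma DPX-2 cells expressing full-length human PXR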
Numbers stand for hits; n = inactive; u = inconclusive; x = no result shown. The list is not random: actives were taken first. Their share in the collection is about 7.2%.

SMILES	ALR inh	Efflux pump mplx	Mot1-301 SUMO	Bfl-1 A1 inh	AHR activator	VLA-4 inh	AHR act cf	PXR counter
COc1ccc(-n2c(Cc3cccn3C)nnc2SCC(=O)Nc2ccccc2C)cc1	n	n	n	n	n	n	x	x
CCOC(=O)CSc1c(-c2ccc(Cl)cc2)[nH]c2ccccc12	n	n	n	n	92.6	n	60.9	n
CCOC(CCn1ccc(O)c(Cc2ccc(Cl)cc2)c1=O)OCC	n	n	n	n	n	n	x	x
O=[N+]([O-])c1ccc(NCCc2ccccc2)c(Br)c1	n	n	n	n	114.3	n	104.3	12.5
C=CCn1c(SCC(=O)N2CCCC2)nc2c([nH]c3ccccc32)c1=O	n	n	n	n	85.6	n	98.2	125.1
CN(C)S(=O)(=O)c1cccc(C(=O)N=C2N=C3C=CC(Cl)=CN3Cc3ccccc32)c1	n	n	n	n	97	n	50	32
Cc1ccc(Nc2cc(C)nc3nc(C)nn23)cc1	n	n	n	n	124.4	n	n	n
Clc1nc(NCc2cccnc2)nc(N2CCOCC2)n1	n	n	n	n	n	n	x	x
Cc1cc(C(=O)Nc2ccc3c(c2)OCO3)cs1	n	n	n	n	130	n	90	43
COc1cc(CN2CCN(CCCc3ccccc3)C(CCO)C2)cc(OC)c1O (centres undefined)	n	n	n	n	n	n	x	x
Cc1ccccc1NS(=O)(=O)c1cc(C(=O)Nc2cccnc2)ccc1C	x	n	n	n	83	n	70	104
Nc1c(C(=O)c2ccccc2)oc2ccccc12	n	n	n	n	112.4	n	140.0	24.4
O=c1c2ccccc2nc2c3ccccc3c(NCc3ccccn3)nn12	n	n	n	n	118.5	n	113.0	128.1
O=C1CCC(C(=O)OCc2nnc(-c3ccccc3)o2)=NN1	n	n	n	n	n	n	x	x
O=C(Nc1ccc(Br)cc1)c1ccc(Br)c(S(=O)(=O)Nc2cccnc2)c1	n	n	n	n	98	n	56	n
COc1ccc(-c2ccc3oc(-c4ccsc4)c(-c4ccc(Br)nc4)c3c2)cc1	n	n	n	n	101.9	n	97.3	26.3
COc1ccc(NC(=O)CSc2nnc3c4c(nc(-c5ccccc5)n23)CC(C)(C)OC4)cc1	n	n	n	n	108.8	n	n	24.8
CCCC(=O)Nc1c2c(nc3ccccc13)N(c1ccccc1)CC2	n	n	n	n	108.3	n	97.6	23.3
O=C(Nc1ccc2c(c1)OCO2)c1ccc(Cl)s1	n	n	n	n	113	n	85	34
CCO[C@@H]1OC(C(N)=O)=C[C@H](c2ccc3c(c2)OCO3)[C@H]1CCCO	n	n	n	n	n	n	x	x
Cc1c(C(=O)c2ccccc2C(=O)O)sc2ccccc12	n	n	n	u	n	n	x	x
CCc1ccc(-c2nc(CCl)cs2)cc1	n	n	n	n	n	n	x	x
O=C(OCC(=O)N1CCc2ccccc2C1)c1cc(=O)[nH]c2ccccc12	n	n	n	n	n	n	x	x
O=C(CNC(=O)c1ccccc1F)N/N=C/c1cn[nH]c1-c1ccccc1	n	n	n	n	139.5	n	92.2	18.5
Cc1nc2ccc(NC(=O)Cc3ccc(Br)cc3)cc2s1	n	n	n	n	n	n	x	x
Cc1cc(-c2ccc(N3CCOCC3)cc2)nc2ccccc12	n	n	n	n	x	n	x	51.7
O=C1CNC(=S)N1CCc1ccccc1Cl	n	n	n	n	n	n	x	x
Cc1cc(Nc2ccc(Br)c(C)c2)n2nc(C)nc2n1	n	n	n	n	84.8	n	n	12.2
Cc1cc(=O)[nH]c(S/C=C/c2ccccc2)n1	98	n	n	n	118	n	102	26

Screening results from PubChem BioAssay.
